# Measurements reported in PubChem BioAssay (EPA / NIEHS).
# Values joined by “and” are separate entries in the source; they are usually repeats but may differ in a detail not shown here. Equal values may be shown once. Records with an inconclusive call do not appear. The source holds several records for some structures; these can differ, active in one and inactive in another. Active and inactive are the calls of the source. Rule for the calls: active = hit-call score of the fitted dose curve at least 0.9, where 1 is the maximum; inconclusive = response in the unintended direction; inactive = score below 0.9.
# How the values were obtained:
# [1] = target: human Casein Kinase 1-delta (CK1D), CSNK1D (gene 1453) (UniProt P48730); experiment: NVS_ENZ_hCK1D: NovaScreen (NVS) Enzymatic Assay for human Casein Kinase 1-delta (CK1D) (AID 2283148)
# In short: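 Recombinant human CK1-delta, cell-free; fluorescent substrate with electrophoretic mobility-shift separation of product, read 1 h after dosing. Single 25 uM duplicate screen, then concentration-response up to 50 uM; loss of signal vs DMSO.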
# [2] = target: Glycogen synthase kinase-3 beta (Homo sapiens) (UniProt P49841); experiment: NVS_ENZ_hGSK3b: NovaScreen (NVS) Enzymatic Assay for human Glycogen Synthase Kinase-3 beta (GSK3b) (AID 2283165)
# In short: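 Recombinant enzyme with specific fluorescent substrate, 1 h, product separated by electrophoretic mobility shift. Primary duplicate screen at 25 uM; actives (e.g. 30% inhibition) followed in singleton concentration-response to 50 uM. Signal loss fitted versus DMSO.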
# [3] = target: human Dual Specificity Protein Phosphatase 3 (DUSP3), DUSP3 (gene 1845) (UniProt P51452); experiment: NVS_ENZ_hDUSP3: NovaScreen (NVS) Enzymatic Assay for human Dual Specificity Protein Phosphatase 3 (DUSP3) (AID 2283152);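 note: phosphatase activity of recombinant human DUSP3 on a fluorogenic substrate without cells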
# In short: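 Cell-free assay with recombinant human DUSP3 and fluorogenic substrate, read by fluorescence intensity. Primary screen ran duplicate at 25 uM; actives followed up in concentration series; loss of signal versus DMSO scored.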
# [4] = target: human Elastase, ELANE (gene 1991) (UniProt P08246); experiment: NVS_ENZ_hElastase: NovaScreen (NVS) Enzymatic Assay for human Elastase (AID 2283153)
# In short: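 Cell-free elastase from human neutrophils, 1.5 h after dosing, activity read by absorbance. Primary screen in duplicate at 25 uM; hits (e.g., 30% inhibition) rerun in singleton concentration-response up to 50 uM, fitted versus DMSO.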
# [5] = target: human Ephrin type-A Receptor 1 (EphA1), EPHA1 (gene 2041) (UniProt P21709); experiment: NVS_ENZ_hEphA1: NovaScreen (NVS) Enzymatic Assay for human Ephrin type-A Receptor 1 (EphA1) (AID 2283158);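 note: activity is signal loss versus DMSO meaning EphA1 kinase inhibition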
# In short: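 Biochemical kinase assay run cell-free; 1 h incubation; readout is fluorescence with mobility-shift separation of product. Concentration-response up to 50 uM for actives from a 25 uM screen.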
# [6] = target: human Ephrin type-B Receptor 1 (EphB1), EPHB1 (gene 2047) (UniProt P54762); experiment: NVS_ENZ_hEphB1: NovaScreen (NVS) Enzymatic Assay for human Ephrin type-B Receptor 1 (EphB1) (AID 2283154)
# In short: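 Cell-free kinase assay with recombinant enzyme, fluorescent substrate and electrophoretic mobility-shift separation of substrate and product; read 1 h after dosing. Single-concentration duplicate screen at 25 uM; loss of signal versus DMSO baseline.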
# [7] = target: human FYN Proto-Oncogene, Src family Tyrosine Kinase (Fyn), FYN (gene 2534) (UniProt P06241); experiment: NVS_ENZ_hFyn: NovaScreen (NVS) Enzymatic Assay for human FYN Proto-Oncogene, Src family Tyrosine Kinase (Fyn) (AID 2283161)
# In short: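 Recombinant enzyme with fluorescent substrate, product separated by electrophoretic mobility shift; read 1 h after dosing. Duplicate 25 uM single-point screen, actives retested in concentration series; loss of signal vs DMSO.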
# [8] = target: Histone deacetylase 3 (Homo sapiens) (UniProt O15379); experiment: NVS_ENZ_hHDAC3: NovaScreen (NVS) Enzymatic Assay for human Histone Deacetylase 3 (HDAC3) (AID 2283163)
# In short: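 Recombinant human HDAC3 with fluorescent substrate, 1 h after dosing; product separated from substrate by electrophoretic mobility shift and read by fluorescence. Primary screen at 25 uM in duplicate; actives (e.g. ≥30% inhibition) retested in concentration-response up to 50 uM.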
# [9] = target: human Esterase Plasma (ES), BCHE (gene 590) (UniProt P06276); experiment: NVS_ENZ_hES: NovaScreen (NVS) Enzymatic Assay for human Esterase Plasma (ES) (AID 2283157)
# In short: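 Cell-free enzyme assay using esterase extracted from human plasma; colorimetric absorbance read 0.25 hour after dosing. Single-concentration duplicate screen at 25 uM, then concentration-response up to 50 uM; loss of signal scored against DMSO baseline.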
# [10] = target: human Colony Stimulating Factor 1 Receptor (CSF1R), CSF1R (gene 1436) (UniProt P07333); experiment: NVS_ENZ_hCSF1R: NovaScreen (NVS) Enzymatic Assay for human Colony Stimulating Factor 1 Receptor (CSF1R) (AID 2283150)
# In short: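 Cell-free recombinant human CSF1R kinase with fluorescent substrate, product separated by electrophoretic mobility shift; read 1 h after dosing. Primary screen at 25 uM in duplicate, actives then in concentration-response up to 50 uM, relative to DMSO.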
# Sequence of human FYN Proto-Oncogene, Src family Tyrosine Kinase (Fyn), FYN (gene 2534) (P06241 whole entry, looked up): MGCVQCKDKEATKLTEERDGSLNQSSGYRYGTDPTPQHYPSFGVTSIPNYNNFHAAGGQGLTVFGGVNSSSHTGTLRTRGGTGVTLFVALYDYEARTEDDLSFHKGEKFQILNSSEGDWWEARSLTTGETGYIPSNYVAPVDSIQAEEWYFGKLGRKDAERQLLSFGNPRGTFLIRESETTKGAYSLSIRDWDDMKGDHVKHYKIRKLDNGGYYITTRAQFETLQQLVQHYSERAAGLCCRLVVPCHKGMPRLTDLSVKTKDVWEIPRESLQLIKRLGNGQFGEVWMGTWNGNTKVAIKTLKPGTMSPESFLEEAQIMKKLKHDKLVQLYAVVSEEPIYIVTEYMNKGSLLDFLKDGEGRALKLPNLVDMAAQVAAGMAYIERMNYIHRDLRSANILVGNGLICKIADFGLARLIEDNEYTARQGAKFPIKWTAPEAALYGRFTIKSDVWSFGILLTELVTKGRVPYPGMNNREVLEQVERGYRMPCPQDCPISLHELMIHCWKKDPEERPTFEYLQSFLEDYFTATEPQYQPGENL
# Sequence of human Elastase, ELANE (gene 1991) (P08246 whole entry, looked up): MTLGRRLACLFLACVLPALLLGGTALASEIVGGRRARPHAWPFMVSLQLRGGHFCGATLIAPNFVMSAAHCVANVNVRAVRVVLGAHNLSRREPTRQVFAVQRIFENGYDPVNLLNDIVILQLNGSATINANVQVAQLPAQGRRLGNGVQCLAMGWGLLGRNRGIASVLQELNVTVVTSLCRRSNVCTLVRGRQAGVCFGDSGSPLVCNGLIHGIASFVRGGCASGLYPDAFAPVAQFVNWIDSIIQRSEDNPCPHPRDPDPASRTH
# Sequence of Histone deacetylase 3 (Homo sapiens) (O15379 whole entry, looked up): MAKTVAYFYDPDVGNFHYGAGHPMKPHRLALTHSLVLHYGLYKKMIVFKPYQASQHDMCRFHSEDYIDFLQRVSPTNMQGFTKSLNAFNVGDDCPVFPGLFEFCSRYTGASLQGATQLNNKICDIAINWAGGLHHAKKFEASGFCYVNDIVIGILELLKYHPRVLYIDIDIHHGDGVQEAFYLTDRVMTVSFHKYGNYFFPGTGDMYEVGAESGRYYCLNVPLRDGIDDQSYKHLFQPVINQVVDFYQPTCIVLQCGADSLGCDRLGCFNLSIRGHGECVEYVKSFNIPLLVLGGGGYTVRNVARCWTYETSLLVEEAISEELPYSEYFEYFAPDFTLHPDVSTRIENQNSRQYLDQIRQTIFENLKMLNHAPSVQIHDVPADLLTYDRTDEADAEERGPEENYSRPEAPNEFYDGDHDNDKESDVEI
# Sequence of Glycogen synthase kinase-3 beta (Homo sapiens) (P49841 whole entry, looked up): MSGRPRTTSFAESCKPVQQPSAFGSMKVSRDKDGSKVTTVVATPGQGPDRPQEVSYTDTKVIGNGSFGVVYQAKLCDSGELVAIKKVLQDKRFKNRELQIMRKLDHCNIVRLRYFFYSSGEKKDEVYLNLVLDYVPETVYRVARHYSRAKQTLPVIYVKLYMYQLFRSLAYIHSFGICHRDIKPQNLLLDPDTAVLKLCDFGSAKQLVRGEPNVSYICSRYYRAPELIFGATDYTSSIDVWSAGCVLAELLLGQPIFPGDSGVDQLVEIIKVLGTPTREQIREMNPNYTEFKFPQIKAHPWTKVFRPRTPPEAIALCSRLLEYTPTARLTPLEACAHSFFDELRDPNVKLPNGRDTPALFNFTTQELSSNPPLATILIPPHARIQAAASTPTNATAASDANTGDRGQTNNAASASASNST
# Sequence of human Dual Specificity Protein Phosphatase 3 (DUSP3), DUSP3 (gene 1845) (P51452 whole entry, looked up): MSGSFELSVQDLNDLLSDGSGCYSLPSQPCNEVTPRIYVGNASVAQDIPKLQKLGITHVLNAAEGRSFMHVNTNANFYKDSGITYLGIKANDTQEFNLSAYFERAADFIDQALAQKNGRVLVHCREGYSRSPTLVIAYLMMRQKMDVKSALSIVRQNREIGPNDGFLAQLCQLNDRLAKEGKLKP
# Sequence of human Casein Kinase 1-delta (CK1D), CSNK1D (gene 1453) (P48730 whole entry, looked up): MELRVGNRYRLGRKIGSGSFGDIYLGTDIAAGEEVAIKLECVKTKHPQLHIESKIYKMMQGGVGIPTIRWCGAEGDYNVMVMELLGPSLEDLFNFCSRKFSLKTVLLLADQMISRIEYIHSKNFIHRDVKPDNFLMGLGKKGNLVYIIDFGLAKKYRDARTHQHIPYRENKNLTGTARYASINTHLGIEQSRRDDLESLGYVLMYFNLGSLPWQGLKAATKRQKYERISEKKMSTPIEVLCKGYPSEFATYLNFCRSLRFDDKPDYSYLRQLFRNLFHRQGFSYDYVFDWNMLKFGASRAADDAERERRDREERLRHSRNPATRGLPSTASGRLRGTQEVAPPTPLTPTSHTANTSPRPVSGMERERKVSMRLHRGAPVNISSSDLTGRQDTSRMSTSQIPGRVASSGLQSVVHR
# Sequence of human Esterase Plasma (ES), BCHE (gene 590) (P06276 whole entry, looked up): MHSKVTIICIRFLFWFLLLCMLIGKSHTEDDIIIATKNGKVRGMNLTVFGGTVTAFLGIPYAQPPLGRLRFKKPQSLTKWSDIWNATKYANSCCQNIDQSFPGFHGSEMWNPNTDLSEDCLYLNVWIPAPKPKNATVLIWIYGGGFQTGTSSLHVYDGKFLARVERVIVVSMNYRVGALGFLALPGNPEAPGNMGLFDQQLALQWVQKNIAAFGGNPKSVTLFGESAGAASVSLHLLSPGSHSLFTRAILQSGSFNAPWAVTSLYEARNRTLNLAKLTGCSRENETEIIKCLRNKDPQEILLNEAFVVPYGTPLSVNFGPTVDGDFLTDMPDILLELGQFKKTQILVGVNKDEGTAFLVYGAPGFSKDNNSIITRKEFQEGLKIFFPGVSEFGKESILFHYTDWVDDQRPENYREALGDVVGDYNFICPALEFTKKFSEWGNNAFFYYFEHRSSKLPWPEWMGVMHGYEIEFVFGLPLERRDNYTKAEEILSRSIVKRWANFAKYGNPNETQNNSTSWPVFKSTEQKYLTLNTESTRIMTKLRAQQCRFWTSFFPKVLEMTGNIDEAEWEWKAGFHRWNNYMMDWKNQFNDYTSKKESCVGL
# Sequence of human Ephrin type-B Receptor 1 (EphB1), EPHB1 (gene 2047) (P54762 whole entry, looked up): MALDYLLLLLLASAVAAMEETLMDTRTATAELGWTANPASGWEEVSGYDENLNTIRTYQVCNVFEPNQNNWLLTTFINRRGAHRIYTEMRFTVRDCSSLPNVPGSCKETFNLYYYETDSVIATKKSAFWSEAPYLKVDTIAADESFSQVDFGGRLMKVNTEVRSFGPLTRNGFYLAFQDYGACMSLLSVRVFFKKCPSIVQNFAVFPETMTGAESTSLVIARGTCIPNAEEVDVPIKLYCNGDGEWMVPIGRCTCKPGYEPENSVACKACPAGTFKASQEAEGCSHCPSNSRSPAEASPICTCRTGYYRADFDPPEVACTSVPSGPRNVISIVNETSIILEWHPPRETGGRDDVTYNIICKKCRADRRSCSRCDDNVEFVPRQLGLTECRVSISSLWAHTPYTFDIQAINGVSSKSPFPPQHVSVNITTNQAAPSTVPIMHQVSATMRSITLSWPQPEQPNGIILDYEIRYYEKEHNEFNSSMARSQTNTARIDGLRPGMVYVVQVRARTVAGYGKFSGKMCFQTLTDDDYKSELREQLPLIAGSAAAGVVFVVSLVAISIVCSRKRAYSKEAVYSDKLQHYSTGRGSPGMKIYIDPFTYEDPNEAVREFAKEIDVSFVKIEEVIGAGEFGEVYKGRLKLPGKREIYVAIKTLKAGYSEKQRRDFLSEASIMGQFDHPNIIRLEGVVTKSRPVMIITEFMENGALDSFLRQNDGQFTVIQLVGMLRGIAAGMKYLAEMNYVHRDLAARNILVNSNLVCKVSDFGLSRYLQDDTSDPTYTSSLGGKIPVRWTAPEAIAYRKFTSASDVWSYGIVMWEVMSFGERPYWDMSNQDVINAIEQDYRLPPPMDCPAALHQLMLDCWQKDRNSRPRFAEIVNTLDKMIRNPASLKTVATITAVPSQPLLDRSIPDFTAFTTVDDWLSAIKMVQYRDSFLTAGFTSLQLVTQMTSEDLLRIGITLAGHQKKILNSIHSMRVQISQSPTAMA
# Sequence of human Colony Stimulating Factor 1 Receptor (CSF1R), CSF1R (gene 1436) (P07333 whole entry, looked up): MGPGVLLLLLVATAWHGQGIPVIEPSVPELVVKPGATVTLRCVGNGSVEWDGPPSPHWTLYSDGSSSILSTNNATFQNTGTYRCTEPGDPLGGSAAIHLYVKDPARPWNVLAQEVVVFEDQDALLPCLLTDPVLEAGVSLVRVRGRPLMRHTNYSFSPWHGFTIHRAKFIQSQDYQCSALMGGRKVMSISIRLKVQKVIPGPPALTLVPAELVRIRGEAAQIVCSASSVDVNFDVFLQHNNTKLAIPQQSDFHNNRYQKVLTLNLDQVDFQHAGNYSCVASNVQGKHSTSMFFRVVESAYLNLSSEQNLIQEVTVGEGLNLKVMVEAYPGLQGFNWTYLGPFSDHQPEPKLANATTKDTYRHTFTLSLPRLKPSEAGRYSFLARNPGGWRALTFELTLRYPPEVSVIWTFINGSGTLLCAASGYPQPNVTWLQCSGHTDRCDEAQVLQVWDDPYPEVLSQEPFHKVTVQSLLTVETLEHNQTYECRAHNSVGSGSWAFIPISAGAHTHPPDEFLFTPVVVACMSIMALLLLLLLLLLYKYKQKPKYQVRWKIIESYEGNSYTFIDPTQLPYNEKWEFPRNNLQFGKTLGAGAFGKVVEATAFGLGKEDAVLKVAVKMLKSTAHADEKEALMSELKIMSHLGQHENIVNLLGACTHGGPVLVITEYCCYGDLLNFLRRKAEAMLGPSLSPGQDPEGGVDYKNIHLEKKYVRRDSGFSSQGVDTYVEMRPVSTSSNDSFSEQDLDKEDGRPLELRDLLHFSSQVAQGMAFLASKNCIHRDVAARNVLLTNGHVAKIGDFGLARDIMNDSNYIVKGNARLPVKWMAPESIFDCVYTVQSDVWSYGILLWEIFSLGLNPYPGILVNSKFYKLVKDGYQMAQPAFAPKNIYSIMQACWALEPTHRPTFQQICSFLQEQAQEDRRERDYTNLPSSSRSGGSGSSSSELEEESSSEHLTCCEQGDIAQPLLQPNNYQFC
smiles,measurement,setting,value
CC(=O)[C@H]1CC[C@H]2[C@@H]3CCC4=CC(=O)CC[C@]4(C)[C@H]3CC[C@]12C,outcome,[1],inactive
same,outcome,[2],inactive
N[C@@H](Cc1cc(I)c(Oc2ccc(O)c(I)c2)c(I)c1)C(=O)O,AC50,[3],6.35 µM (active)
same,outcome,[4],inactive
same,outcome,[5],inactive
Oc1ccc(C(c2ccc(O)cc2)C(Cl)(Cl)Cl)cc1,outcome,[6],inactive
C#CCOC(=O)[C@@H](C)Oc1ccc(Oc2ncc(Cl)cc2F)cc1,outcome,[3],inactive
same,outcome,[4],inactive
CC(C)CCCCCCc1ccc(O)cc1,outcome,[1],inactive
same,outcome,[7],inactive
same,outcome,[8],inactive
same,outcome,[2],inactive
CCCCCOC(=O)COc1cc(N2C(=O)C3=C(CCCC3)C2=O)c(F)cc1Cl,outcome,[4],inactive
CCN(CC)C(=O)c1cccc(C)c1,outcome,[9],inactive
CCOC(=O)NCCOc1ccc(Oc2ccccc2)cc1,outcome,[3],inactive
same,outcome,[5],inactive
O=C(Nc1ccc([N+](=O)[O-])cc1Cl)c1cc(Cl)ccc1O,outcome,[1],inactive
CCOC(=O)[C@H](C)Oc1ccc(Oc2nc3ccc(Cl)cc3o2)cc1,AC50,[10],3.18 µM (active)
CCCN(CCC)c1c([N+](=O)[O-])cc(C(F)(F)F)c(N)c1[N+](=O)[O-],outcome,[6],inactive
C[C@]12CC[C@@H]3c4ccc(O)cc4C[C@@H](CCCCCCCCCS(=O)CCCC(F)(F)C(F)(F)F)[C@H]3[C@@H]1CC[C@@H]2O (some centres not stated),outcome,[3],inactive
same,outcome,[5],inactive
O=C(c1ccc(O)cc1O)c1ccc(O)cc1O,AC50,[1],17.3 µM (active)
same,AC50,[10],11.6 µM (active)
same,AC50,[5],25 µM (active)
same,AC50,[7],15.1 µM (active)
same,outcome,[8],inactive
same,AC50,[2],25 µM (active)
O=C(c1ccccc1)C1CCCCC1,outcome,[5],inactive
c1ccc2[nH]c(-c3cscn3)nc2c1,AC50,[1],19.8 µM (active)
same,outcome,[9],inactive
same,outcome,[5],inactive
same,outcome,[7],inactive
same,outcome,[2],inactive
CSC(=O)c1cccc2nnsc12,outcome,[8],inactive
CCCCOC(=O)C(C)Oc1ccc(Oc2ccc(C(F)(F)F)cn2)cc1 (configuration not stated),outcome,[10],inactive
COC(=O)CSc1cc(N=c2sc(=O)n3n2CCCC3)c(F)cc1Cl,outcome,[3],inactive
same,outcome,[6],inactive
same,outcome,[9],inactive
CCCOC(=O)NCCCN(C)C,outcome,[6],inactive
CCOC(=O)C(C)Oc1ccc(Oc2nc3ccc(Cl)cc3o2)cc1 (configuration not stated),outcome,[6],inactive
same,outcome,[9],inactive
S=C([S-])NCCNC(=S)[S-].[Mn+2],AC50,[1],25 µM (active)
same,AC50,[10],5.51 µM (active)
same,outcome,[3],inactive
same,outcome,[4],inactive
same,outcome,[7],inactive
same,AC50,[2],0.306 µM (active)
O=C(O)C1(C(=O)Nc2ccc(Cl)cc2Cl)CC1,outcome,[10],inactive
same,outcome,[2],inactive
N#CSCSc1nc2ccccc2s1,outcome,[6],inactive
same,outcome,[5],inactive
same,AC50,[8],20 µM (active)
CC(C)(c1ccc(O)cc1)c1ccc(O)cc1,AC50,[1],25.4 µM (active)
same,outcome,[9],inactive
COC(=O)c1cccc(C)c1S(=O)(=O)NC(=O)Nc1nc(OCC(F)(F)F)nc(N(C)C)n1,outcome,[4],inactive
COC(=O)c1ccc(CNS(C)(=O)=O)cc1S(=O)(=O)NC(=O)Nc1nc(OC)cc(OC)n1,outcome,[8],inactive
S=C(S)NCCNC(=S)S.[Mn+2].[S-]C([S-])=NCCN=C([S-])[S-].[Zn+2],AC50,[1],18.2 µM (active) and 33.6 µM (active)
same,AC50,[10],963 nM (active) and 315 nM (active) and 12.9 µM (active)
same,AC50,[5],43.5 µM (active)
same,outcome,[5],inactive
same,AC50,[8],10 µM (active) and 445 nM (active)
same,AC50,[2],1.08 µM (active) and 3.32 µM (active) and 678 nM (active)
COC(=O)c1c(Cl)nn(C)c1S(=O)(=O)NC(=O)Nc1nc(OC)cc(OC)n1,AC50,[1],21.1 µM (active)
CCNc1nc(N)nc(Cl)n1,AC50,[1],22.1 µM (active)
same,outcome,[10],inactive
CCCCC(CC)COC(=O)c1ccccc1C(=O)O (configuration not stated),outcome,[1],inactive
CCCCOC(=O)[C@@H](C)Oc1ccc(Oc2ccc(C(F)(F)F)cn2)cc1,outcome,[3],inactive
